In the supplement of paper PMC12645437, “Orthogonal IMiD-Degron Pairs Induce Selective Protein Degradation in Cells” (ACS Chemical Biology, 2025):
The full ranking holds about 8,300 sequences; the median of “log2 fold change of degron read counts, EGFP-low vs EGFP+ sorted cells (limma voom), compound-induced degradation” is about -1.1, and the highest 2% start at about 3.2. Shown is part of a subset that was picked to be rich in the highest values.

T1: CRBN, Q96SW2
T1 chain: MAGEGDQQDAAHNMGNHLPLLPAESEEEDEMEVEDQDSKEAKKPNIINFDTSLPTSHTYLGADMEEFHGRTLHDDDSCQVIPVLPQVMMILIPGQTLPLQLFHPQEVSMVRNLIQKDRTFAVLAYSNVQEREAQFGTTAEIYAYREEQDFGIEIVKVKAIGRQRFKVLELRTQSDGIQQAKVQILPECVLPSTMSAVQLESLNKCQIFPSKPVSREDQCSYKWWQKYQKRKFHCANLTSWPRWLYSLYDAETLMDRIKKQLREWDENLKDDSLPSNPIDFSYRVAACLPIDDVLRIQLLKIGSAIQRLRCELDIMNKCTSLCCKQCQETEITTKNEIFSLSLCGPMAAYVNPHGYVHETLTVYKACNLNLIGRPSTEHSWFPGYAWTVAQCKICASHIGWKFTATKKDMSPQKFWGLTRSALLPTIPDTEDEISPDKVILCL

B1: 46F_47E_49N_50Q_52G_53H_54I_55F_67L_, Q9UKT9 (peptide)
chain: FECNQCGHIFTQKGNLLRHIKL
B2: 46F_47V_49E_50I_52G_53R_54M_55F_67L_, Q9UKT9 (peptide)
chain: FVCEICGRMFTQKGNLLRHIKL
B3: 46F_47H_49E_50I_52G_53H_54N_55F_67L_, Q9UKT9 (peptide)
chain: FHCEICGHNFTQKGNLLRHIKL
B4: 46F_47E_49N_50I_52G_53A_54H_55F_67L_, Q9UKT9 (peptide)
chain: FECNICGAHFTQKGNLLRHIKL
B5: 46F_47R_49E_50I_52G_53A_54Q_55F_67L_, Q9UKT9 (peptide)
chain: FRCEICGAQFTQKGNLLRHIKL
B6: 46F_47L_49E_50I_52G_53A_54Q_55F_67L_, Q9UKT9 (peptide)
chain: FLCEICGAQFTQKGNLLRHIKL
B7: 46F_47T_49E_50I_52G_53A_54Q_55F_67L_, Q9UKT9 (peptide)
chain: FTCEICGAQFTQKGNLLRHIKL
B8: 46F_47E_49E_50I_52G_53A_54Q_55F_67L_, Q9UKT9 (peptide)
chain: FECEICGAQFTQKGNLLRHIKL
B9: 46F_47W_49E_50I_52G_53A_54Q_55F_67L_, Q9UKT9 (peptide)
chain: FWCEICGAQFTQKGNLLRHIKL
B10: 46F_47H_49E_50I_52G_53A_54Q_55F_67L_, Q9UKT9 (peptide)
chain: FHCEICGAQFTQKGNLLRHIKL
B11: 46F_47Q_49E_50I_52G_53A_54Q_55F_67L_, Q9UKT9 (peptide)
chain: FQCEICGAQFTQKGNLLRHIKL
B12: 46F_47I_49E_50I_52G_53A_54Q_55F_67L_, Q9UKT9 (peptide)
chain: FICEICGAQFTQKGNLLRHIKL
B13: 46F_47D_49E_50I_52G_53A_54Q_55F_67L_, Q9UKT9 (peptide)
chain: FDCEICGAQFTQKGNLLRHIKL
B14: 46F_47M_49E_50I_52G_53A_54Q_55F_67L_, Q9UKT9 (peptide)
chain: FMCEICGAQFTQKGNLLRHIKL
B15: 46F_47F_49E_50I_52G_53A_54Q_55F_67L_, Q9UKT9 (peptide)
chain: FFCEICGAQFTQKGNLLRHIKL
B16: 46F_47Y_49E_50I_52G_53A_54Q_55F_67L_, Q9UKT9 (peptide)
chain: FYCEICGAQFTQKGNLLRHIKL
B17: 46F_47N_49P_50I_52G_53A_54E_55F_67L_, Q9UKT9 (peptide)
chain: FNCPICGAEFTQKGNLLRHIKL
B18: 46F_47E_49D_50I_52G_53A_54R_55F_67L_, Q9UKT9 (peptide)
chain: FECDICGARFTQKGNLLRHIKL

Molecular target: T1, CRBN, Q96SW2
Test: log2 fold change of degron read counts, EGFP-low vs EGFP+ sorted cells (limma voom), compound-induced degradation; higher = more compound-induced degradation of the degron-EGFP fusion; degrons are variants of IKZF1/3 zinc finger 2; compound dose not given here
Conditions: Jurkat, 18 h
Protocol: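 Pooled library of 8380 IKZF3 ZF2 degron mutants (positions 146-167 varied within the IKZF3 130-189 degron; only the varied core is printed, flanks not printed) fused to EGFP with IRES-mCherry, lentivirally expressed in Jurkat cells. mCherry+ cells were treated with one IMiD compound for 18 h (dose not stated) and FACS-sorted into EGFP-low and EGFP+ populations. Degron sequences were counted by NGS, and log2FC (EGFP-low vs EGFP+) was estimated by limma voom over 3 biological replicates.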

[1] = compound: compound 19 (5-tert-butyl-thalidomide)
[2] = compound: compound 22 (5-morpholino-thalidomide)
[3] = compound: compound 33 (diphenyl IMiD analogue)
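Also: pooled lentiviral library of zinc finger degron-EGFP fusions in mCherry-positive Jurkat cells, FACS-sorted after compound exposure, with degron abundance counted by next-generation sequencing.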

| Sequence | log2 fold change of degron read counts [1] | log2 fold change of degron read counts [2] | log2 fold change of degron read counts [3] | log2 fold change of degron read counts (compound: thalidomide) |
| --- | --- | --- | --- | --- |
| B1 | -3.19 | -3.02 | -3.5 | -3.26 |
| B2 | -2.37 | -1.56 | -0.324 | -0.297 |
| B3 | -2.97 | -3.92 | -2.88 | -3.29 |
| B4 | -1.95 | -2.29 | 0.157 | 0.612 |
| B5 | 0.162 | 0.149 | 1.38 | 1.94 |
| B6 | 1.29 | -0.49 | 1.79 | 2.07 |
| B7 | 0.557 | 1.85 | 2.25 | 2.92 |
| B8 | -0.353 | -0.866 | 1.45 | 2.5 |
| B9 | 3.54 | 3.93 | 2.7 | 2.04 |
| B10 | 2.66 | 2.64 | 2 | 0.968 |
| B11 | 0.962 | 2.24 | 2.41 | 3.56 |
| B12 | 0.506 | 2.86 | 3.06 | 3.16 |
| B13 | 2.04 | 0.951 | -0.0023 | 1.29 |
| B14 | 0.486 | 0.824 | 2.7 | 1.97 |
| B15 | 3.67 | 3.67 | 2.56 | 1.93 |
| B16 | 3.6 | 3.55 | 3.13 | 2.12 |
| B17 | 1.92 | 0.348 | 0.475 | 0.897 |
| B18 | -0.106 | -1.6 | -0.318 | 1.69 |
